Results as given in PubChem BioAssay (NCATS).
Results filed as inconclusive are left out. Calls of active or inactive are those of the source. The call rests on the fitted dose curve; in most records, active means well fitted curve in the direction sought with a large enough effect; inconclusive means small, poorly fitted or top-dose-only effect, or another doubt; inactive means no such curve, though single readings can be large; an effect the other way counts as inactive or inconclusive.

Tests used:
[1] = Quantitative High-Throughput drug screen in 47 multiple myeloma cell lines against the NCATS MIPE library collection: JIM3_ECACC cell viability assay (AID 1918963; further: nearly all actives have a fitted effect of over 35% in size)
Method in brief: (§1)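 Viability readout: CellTiter-Glo luminescence following 5 min room-temperature incubation with reagent. Prior exposure: 48 h, 37C, humidified 5% CO2, 500 cells per well.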

[2] = Quantitative High-Throughput drug screen in 47 multiple myeloma cell lines against the NCATS MIPE library collection: JJN3_DSMZ cell viability assay (AID 1918966; further: nearly all actives have a fitted effect of over 50% in size)
Method in brief: as §1

[3] = Quantitative High-Throughput drug screen in 47 multiple myeloma cell lines against the NCATS MIPE library collection: H1112_PLB cell viability assay (AID 1918967; further: nearly all actives have a fitted effect of over 30% in size)
Method in brief: as §1

[4] = Quantitative High-Throughput drug screen in 47 multiple myeloma cell lines against the NCATS MIPE library collection: Karpas25_ECACC cell viability assay (AID 1918968; further: nearly all actives have a fitted effect of over 35% in size)
Method in brief: as §1

[5] = Quantitative High-Throughput drug screen in 47 multiple myeloma cell lines against the NCATS MIPE library collection: KMS12PE_JCRB cell viability assay (AID 1918972); further: nearly all actives have a fitted effect of over 30% in size
Method in brief: (§2)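 Approved and investigational drugs from MIPE 4.0 were added by pin tool to 500 cells per well. After 48 hours at 37C, ATP-based CellTiter-Glo luminescence indicated remaining viability.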

[6] = Quantitative High-Throughput drug screen in 47 multiple myeloma cell lines against the NCATS MIPE library collection: MM1S_ATCC cell viability assay (AID 1918980); further: nearly all actives have a fitted effect of over 45% in size
Method in brief: (§3)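 MIPE 4.0 approved/investigational drugs; 500 cells/well; 48 h 37 °C humidified 5% CO2; CTG luminescence readout; DMSO = 100%, media = 0% viability.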

[7] = Quantitative High-Throughput drug screen in 47 multiple myeloma cell lines against the NCATS MIPE library collection: AMO1_DSMZ cell viability assay (AID 1918927; further: nearly all actives have a fitted effect of over 30% in size)
Method in brief: as §1

[8] = Quantitative High-Throughput drug screen in 47 multiple myeloma cell lines against the NCATS MIPE library collection: ARD_JJKsccE7 cell viability assay (AID 1918929)
Method in brief: as §1

[9] = Quantitative High-Throughput drug screen in 47 multiple myeloma cell lines against the NCATS MIPE library collection: Karpas620_DSMZ cell viability assay (AID 1918959); further: nearly all actives have a fitted effect of over 30% in size
Method in brief: as §1

[10] = Quantitative High-Throughput drug screen in 47 multiple myeloma cell lines against the NCATS MIPE library collection: KMM1_JCRB cell viability assay (AID 1918960); further: nearly all actives have a fitted effect of over 30% in size
Method in brief: (§4)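 Here, 48 h treatment with MIPE 4.0 agents at 37 °C preceded an ATP luminescence read. Plating density was 500 cells per well.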

[11] = Quantitative High-Throughput drug screen in 47 multiple myeloma cell lines against the NCATS MIPE library collection: KMS12BM_JCRB cell viability assay (AID 1918971); further: nearly all actives have a fitted effect of over 35% in size
Method in brief: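 Luminescent ATP measurement with CellTiter-Glo gives viability, scaled between DMSO-only wells (100%) and media-only wells (0%). Cells, 500 per well, faced library compounds for 48 hours at 37C.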

[12] = Quantitative High-Throughput drug screen in 47 multiple myeloma cell lines against the NCATS MIPE library collection: KMS20_JCRB cell viability assay (AID 1918973); further: nearly all actives have a fitted effect of over 45% in size
Method in brief: as §1

[13] = Quantitative High-Throughput drug screen in 47 multiple myeloma cell lines against the NCATS MIPE library collection: MOLP8_DSMZ cell viability assay (AID 1918977); further: nearly all actives have a fitted effect of over 45% in size
Method in brief: as §3

[14] = Quantitative High-Throughput drug screen in 47 multiple myeloma cell lines against the NCATS MIPE library collection: MM1R_ATCC cell viability assay (AID 1918981); further: nearly all actives have a fitted effect of over 35% in size
Method in brief: as §3

[15] = Quantitative High-Throughput drug screen in 47 multiple myeloma cell lines against the NCATS MIPE library collection: ARP1_JJKsccF8 cell viability assay (AID 1918928; further: nearly all actives have a fitted effect of over 40% in size)
Method in brief: as §4

[16] = Quantitative High-Throughput drug screen in 47 multiple myeloma cell lines against the NCATS MIPE library collection: KHM11_PLB cell viability assay (AID 1918962); further: nearly all actives have a fitted effect of over 35% in size
Method in brief: as §1

[17] = Quantitative High-Throughput drug screen in 47 multiple myeloma cell lines against the NCATS MIPE library collection: JIM1_ECACC cell viability assay (AID 1918964)
Method in brief: as §1

[18] = Quantitative High-Throughput drug screen in 47 multiple myeloma cell lines against the NCATS MIPE library collection: MMM1_PLB cell viability assay (AID 1918976); settings: MMM1 myeloma cells viability, CellTiter-Glo, 48 h; further: nearly all actives have a fitted effect of over 35% in size
Method in brief: as §3

[19] = Quantitative High-Throughput drug screen in 47 multiple myeloma cell lines against the NCATS MIPE library collection: Karpas417_ECACC cell viability assay (AID 1918961); settings: Karpas417 myeloma viability, CellTiter-Glo ATP luminescence, 48 h; viability (% of DMSO): at 45.8 µM (top of the series)
Method in brief: as §2

[20] = Quantitative High-Throughput drug screen in 47 multiple myeloma cell lines against the NCATS MIPE library collection: KMS21BM_JCRB cell viability assay (AID 1918974)
Method in brief: as §1

Measured: Potency
Potency means the concentration at half of the fitted maximal effect.

Cc1cc(SCc2sc(-c3ccc(C(F)(F)F)c(F)c3)nc2C)ccc1OCC(=O)O
inactive: [2]
active: [1] 20.9 µM | [3] 20.9 µM | [4] 16.6 µM | [5] 18.7 µM | [6] 9.35 µM

COC[C@@H](NC(C)=O)C(=O)NCc1ccccc1
inactive: [7] | [8] | [9] | [10] | [1] | [2] | [3] | [11] | [12] | [13] | [14]

Fc1ccc(C(OCCN2CCN(CCCc3ccccc3)CC2)c2ccc(F)cc2)cc1
inactive: [7] | [9] | [10] | [17]
active: [15] 20.9 µM | [16] 13.2 µM | [1] 13.2 µM | [2] 23.5 µM | [3] 13.2 µM | [4] 8.33 µM | [11] 14.8 µM | [12] 9.35 µM | [18] 14.8 µM | [6] 18.7 µM | [14] 16.6 µM

COC1(CS(=O)c2ccccc2)CCN(CCc2c[nH]c3ccc(F)cc23)CC1 (stereo not drawn)
inactive: [15] | [8] | [19] | [16] | [1] | [2] | [3] | [11] | [20] | [13] | [14]
active: [4] 9.35 µM | [18] 3.72 µM

Cn1c(CCCC(=O)O)nc2cc(N(CCCl)CCCl)ccc21
inactive: [8] | [9] | [10] | [1] | [5]
active: [11] 7.43 µM | [18] 10.5 µM | [13] 3.32 µM | [6] 23.5 µM | [14] 18.7 µM

CC1=C2C[C@@H]3[C@@H](CC=C4C[C@@H](O)CC[C@@]43C)[C@@H]2CC[C@]12O[C@H]1C[C@H](C)CN[C@H]1[C@H]2C
inactive: [7] | [15] | [8] | [9] | [10] | [1] | [17] | [3] | [4] | [5] | [13]
active: [12] 0.0469 µM | [18] 9.35 µM | [14] 14.8 µM

CC(C)CC(N(C)C)C1(c2ccc(Cl)cc2)CCC1 (stereo not drawn)
inactive: [7] | [15] | [8] | [9] | [10] | [16] | [1] | [17] | [2] | [5] | [13]
active: [3] 5.26 µM | [6] 5.26 µM

CN(C)CCc1ccc(O)cc1
inactive: [7] | [8] | [9] | [10] | [19] | [1] | [3] | [11] | [5] | [20] | [13] | [6] | [14]
active: [18] 1.66 µM

C#CCN(C)[C@H](C)Cc1ccccc1
active: [2] 8.33 µM | [18] 2.96 µM
inactive: [15] | [8] | [9] | [16] | [1] | [3] | [4] | [5] | [12] | [6]

C=C(C)[C@H]1Cc2c(ccc3c2O[C@@H]2COc4cc(OC)c(OC)cc4[C@@H]2C3=O)O1
active: [7] 0.469 µM | [15] 0.526 µM | [8] 0.332 µM | [9] 0.296 µM | [10] 0.235 µM | [1] 0.935 µM | [17] 0.418 µM | [2] 7.43 µM | [3] 0.132 µM | [4] 0.0469 µM | [11] 2.64 µM | [12] 0.332 µM | [20] 0.209 µM | [18] 0.166 µM | [6] 1.32 µM | [14] 0.526 µM

C[C@@H]1[C@@H](C(=O)C[C@H]2O[C@@H]3O[C@]4(C)CC[C@@H]5[C@H](C)CC[C@@H]([C@H]2C)[C@@]35OO4)O[C@@H]2O[C@]3(C)CC[C@H]4[C@H](C)CC[C@@H]1[C@@]24OO3
active: [7] 0.0833 µM | [15] 0.132 µM | [8] 0.148 µM | [9] 0.0418 µM | [10] 0.0469 µM | [16] 0.332 µM | [1] 0.187 µM | [2] 0.296 µM | [3] 0.469 µM | [4] 0.0526 µM | [11] 0.372 µM | [5] 0.0833 µM | [12] 0.469 µM | [18] 0.418 µM | [13] 0.526 µM | [6] 16.6 µM | [14] 3.72 µM

Cn1cc(C2=C(c3cn(C4CCN(Cc5ccccn5)CC4)c4ccccc34)C(=O)NC2=O)c2ccccc21
inactive: [13]
active: [7] 0.935 µM | [8] 9.35 µM | [9] 5.9 µM | [10] 4.18 µM | [1] 8.33 µM | [17] 1.32 µM | [2] 14.8 µM | [3] 10.5 µM | [4] 8.33 µM | [11] 23.5 µM | [5] 2.35 µM | [20] 0.166 µM | [6] 7.43 µM | [14] 13.2 µM

N[C@@H](Cc1ccc(N(CCCl)CCCl)cc1)C(=O)O
active: [7] 18.7 µM | [15] 16.6 µM | [8] 18.7 µM | [9] 10.5 µM | [10] 13.2 µM | [19] 2.96 µM | [16] 20.9 µM | [1] 16.6 µM | [17] 10.5 µM | [2] 11.8 µM | [3] 6.62 µM | [4] 13.2 µM | [11] 16.6 µM | [5] 16.6 µM | [18] 4.69 µM | [13] 5.9 µM | [6] 13.2 µM | [14] 2.64 µM

COc1ccc2c(c1OC)CN1CCc3cc4c(cc3C1C2)OCO4 (stereo not drawn)
inactive: [3]
active: [1] 16.6 µM | [2] 16.6 µM | [4] 18.7 µM | [11] 18.7 µM | [18] 26.4 µM

COc1ccc(C(=O)c2c(C)n(CCN3CCOCC3)c3ccccc23)cc1
inactive: [7] | [15] | [8] | [10] | [16] | [1] | [3] | [11] | [13] | [14]

C[C@@H]1[C@@H](CC(C[C@H]2O[C@@H]3O[C@]4(C)CC[C@@H]5[C@H](C)CC[C@@H]([C@H]2C)[C@@]35OO4)C[S+](=O)([O-])c2ccc(COC(=O)N(C)C)cc2)O[C@@H]2O[C@]3(C)CC[C@H]4[C@H](C)CC[C@@H]1[C@@]24OO3 (stereo partly drawn)
active: [7] 0.118 µM | [15] 0.0935 µM | [8] 0.118 µM | [9] 0.0418 µM | [10] 0.105 µM | [19] 0.132 µM | [1] 0.264 µM | [17] 0.0662 µM | [2] 0.148 µM | [3] 0.209 µM | [4] 0.118 µM | [11] 0.148 µM | [5] 0.0833 µM | [12] 0.264 µM | [18] 0.148 µM | [13] 0.187 µM | [6] 0.526 µM | [14] 0.332 µM
